About 2,000 (36%) of roughly 5,500 compounds were called active. Roughly 18% stayed inconclusive and do not appear here. Rule as the data show it: active = normalized growth mostly below about 0.91 (no sharp cut-off); inconclusive = no clear call, values can overlap the other calls; inactive = mostly above about 0.92. Some of the results follow.
Assay: chemical genetic growth profiling, strain panel (AID 1159580);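 also: tested at 20 µM; growth read once vehicle control cultures reached saturation at 30 °C; 1 = growth at the plate median or of vehicle wells; lower values mean less growth of the strain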
Conditions: growth OD
[1] = S. cerevisiae deletion strains, locus YAL013W, strain DEP1, hits give low values
[2] = S. cerevisiae deletion strains, locus YBR229C, strain ROT2, hits give low values
[3] = S. cerevisiae deletion strains, locus YDL101C, strain DUN1, hits give low values
[4] = S. cerevisiae deletion strains, locus YDR150W, strain NUM1, hits give low values
[5] = S. cerevisiae deletion strains, locus YEL061C, strain CIN8, hits give low values
[6] = S. cerevisiae deletion strains, locus YGR078C, strain PAC10, hits give low values
[7] = S. cerevisiae deletion strains, locus YHR030C, strain SLT2, hits give low values
[8] = S. cerevisiae deletion strains, locus YJR043C, strain POL32, hits give low values
[9] = S. cerevisiae deletion strains, locus YJR075W, strain HOC1, hits give low values
[10] = S. cerevisiae deletion strains, locus YLR039C, strain RIC1, hits give low values
[11] = S. cerevisiae deletion strains, locus YLR262C, strain YPT6, hits give low values
[12] = S. cerevisiae deletion strains, locus YMR263W, strain SAP30, hits give low values
[13] = S. cerevisiae deletion strains, locus YNL153C, strain GIM3, hits give low values
[14] = S. cerevisiae deletion strains, locus YNL322C, strain KRE1, hits give low values
[15] = S. cerevisiae deletion strains, locus YOL006C, strain TOP1, hits give low values
[16] = S. cerevisiae deletion strains, locus YPL055C, strain LGE1, hits give low values
[17] = S. cerevisiae deletion strains, locus YPL241C, strain CIN2, hits give low values
[18] = S. cerevisiae strains, strain wild type, hits give low values

Measured: normalized growth

CSc1nc(N)nc(N2CCCCC2)n1
inactive: [1] 1 | [2] 1 | [3] 1 | [4] 0.982 | [5] 1 | [6] 1 | [7] 0.951 | S. cerevisiae deletion strains, locus YHR087W, strain rtc3, hits give low values 1 | [8] 1 | [9] 1 | [10] 1.01 | S. cerevisiae deletion strains, locus YLR058C, strain SHM2 (second series), hits give low values 1.02 | S. cerevisiae deletion strains, locus YLR085C, strain ARP6, hits give low values 0.936 | [11] 1.02 | S. cerevisiae deletion strains, locus YML094W, strain GIM5, hits give low values 0.944 | S. cerevisiae deletion strains, locus YMR219W, strain ESC1, hits give low values 1.01 | [12] 1.02 | [13] 0.99 | S. cerevisiae deletion strains, locus YNL298W, strain CLA4 (second series), hits give low values 1.02 | [14] 1 | S. cerevisiae deletion strains, locus YNR030W, strain Alg12, hits give low values 1.01 | [15] 0.812 | [16] 0.939 | [17] 0.935 | S. cerevisiae deletion strains, locus YPR135W, strain CTF4, hits give low values 0.946 | [18] 1.01

CNC(=O)[C@H]1O[C@@H](n2cnc3c(NCc4ccc(N)cc4)ncnc32)C(O)[C@H]1O (stereo not given in full)
inactive: [1] 0.978 | S. cerevisiae deletion strains, locus YAL040C, strain CLN3, hits give low values 0.991 | S. cerevisiae deletion strains, locus YER002W, strain NOP16, hits give low values 1.02 | [6] 0.986 | S. cerevisiae deletion strains, locus YNL175C, strain NOP13, hits give low values 1.02 | S. cerevisiae deletion strains, locus YNL197C, strain WHI3, hits give low values 1.01 | S. cerevisiae deletion strains, locus YNL224C, strain SQS1, hits give low values 1.02 | S. cerevisiae deletion strains, locus YOR083W, strain WHI5 (second series), hits give low values 0.995

NCC1OC(OC2C(CO)OC(OC3C(O)C(N)CC(N)C3OC3OC(CO)C(O)CC3N)C2O)C(N)C(O)C1OC1OC(CO)C(O)C(O)C1O (stereo not given)
inactive: [1] 0.997 | S. cerevisiae deletion strains, locus YBR021W, strain FUR4, hits give low values 1.17 | [2] 0.999 | S. cerevisiae deletion strains, locus YCL029C, strain bik1, hits give low values 0.977 | S. cerevisiae deletion strains, locus YDL035C, strain GPR1, hits give low values 0.996 | S. cerevisiae deletion strains, locus YDL074C, strain BRE1, hits give low values 0.993 | [3] 0.992 | S. cerevisiae deletion strains, locus YDL134C, strain PPH21, hits give low values 1.01 | S. cerevisiae deletion strains, locus YDL185W, strain tfp1, hits give low values 0.958 | S. cerevisiae deletion strains, locus YDL192W, strain arf1, hits give low values 0.984 | S. cerevisiae deletion strains, locus YDR101C, strain arx1, hits give low values 0.978 | [4] 0.991 | S. cerevisiae deletion strains, locus YDR162C, strain NBP2, hits give low values 0.992 | S. cerevisiae deletion strains, locus YDR318W, strain mcm21, hits give low values 0.997 | S. cerevisiae deletion strains, locus YDR388W, hits give low values 0.998 | S. cerevisiae deletion strains, locus YDR502C, strain sam2, hits give low values 0.988 | [5] 0.995 | S. cerevisiae deletion strains, locus YER110C, hits give low values 0.986 | S. cerevisiae deletion strains, locus YER155C, strain BEM2, hits give low values 0.995 | S. cerevisiae deletion strains, locus YER167W, strain BCK2, hits give low values 0.997 | S. cerevisiae deletion strains, locus YGL078C, strain dbp3, hits give low values 0.997 | S. cerevisiae deletion strains, locus YGL086W, strain mad1, hits give low values 1.01 | S. cerevisiae deletion strains, locus YGL248W, strain PDE1, hits give low values 0.996 | [6] 0.974 | S. cerevisiae deletion strains, locus YGR135W, strain pre9, hits give low values 0.993 | S. cerevisiae deletion strains, locus YGR229C, strain SMI1, hits give low values 0.991 | S. cerevisiae deletion strains, locus YGR252W, strain gcn5, hits give low values 1.18 | [7] 0.993 | S. cerevisiae deletion strains, locus YHR079C, strain IRE1 (second series), hits give low values 0.986 | S. cerevisiae deletion strains, locus YHR094C, strain hxt1, hits give low values 0.975 | S. cerevisiae deletion strains, locus YHR129C, strain ARP1, hits give low values 0.988 | S. cerevisiae deletion strains, locus YHR200W, strain rpn10, hits give low values 0.993 | S. cerevisiae deletion strains, locus YIL066C, strain RNR3, hits give low values 0.987 | S. cerevisiae deletion strains, locus YIL073C, strain SPO22, hits give low values 0.899 | S. cerevisiae deletion strains, locus YIL125W, strain kgd1, hits give low values 0.995 | S. cerevisiae deletion strains, locus YIR030C, strain dcg1, hits give low values 0.988 | S. cerevisiae deletion strains, locus YJL095W, strain BCK1, hits give low values 0.982 | S. cerevisiae deletion strains, locus YJL134W, strain LCB3, hits give low values 0.992 | S. cerevisiae deletion strains, locus YJL168C, strain set2, hits give low values 0.986 | S. cerevisiae deletion strains, locus YJL187C, strain SWE1 (second series), hits give low values 0.988 | [8] 0.992 | [9] 0.98 | S. cerevisiae deletion strains, locus YKL009W, strain mrt4, hits give low values 0.976 | S. cerevisiae deletion strains, locus YKL068W, hits give low values 0.978 | S. cerevisiae deletion strains, locus YKL085W, strain MDH1 (second series), hits give low values 0.983 | S. cerevisiae deletion strains, locus YKL085W, strain MDH1, hits give low values 0.983 | S. cerevisiae deletion strains, locus YKL190W, strain CNB1, hits give low values 0.995 | S. cerevisiae deletion strains, locus YKR001C, strain vps1, hits give low values 0.991 | [10] 0.944 | S. cerevisiae deletion strains, locus YLR058C, strain SHM2, hits give low values 0.999 | S. cerevisiae deletion strains, locus YLR102C, strain apc9, hits give low values 0.997 | [11] 0.916 | S. cerevisiae deletion strains, locus YLR268W, strain sec22, hits give low values 0.962 | S. cerevisiae deletion strains, locus YLR330W, strain CHS5, hits give low values 0.985 | S. cerevisiae deletion strains, locus YLR342W, strain FKS1 (second series), hits give low values 1.07 | S. cerevisiae deletion strains, locus YLR371W, strain rom2, hits give low values 0.986 | S. cerevisiae deletion strains, locus YLR418C, strain cdc73, hits give low values 1 | S. cerevisiae deletion strains, locus YML016C, strain PPZ1, hits give low values 1.01 | S. cerevisiae deletion strains, locus YML032C, strain rad52, hits give low values 0.981 | S. cerevisiae deletion strains, locus YML124C, strain tub3, hits give low values 1.01 | S. cerevisiae deletion strains, locus YMR078C, strain ctf18, hits give low values 0.993 | S. cerevisiae deletion strains, locus YMR223W, strain ubp8, hits give low values 1.03 | [12] 0.985 | S. cerevisiae deletion strains, locus YMR307W, strain GAS1, hits give low values 1.11 | S. cerevisiae deletion strains, locus YNL067W, strain RPL9B, hits give low values 0.976 | S. cerevisiae deletion strains, locus YNL128W, strain TEP1, hits give low values 0.994 | [13] 0.988 | S. cerevisiae deletion strains, locus YNL233W, strain BNI4, hits give low values 1 | S. cerevisiae deletion strains, locus YNL250W, strain rad50, hits give low values 1 | S. cerevisiae deletion strains, locus YNL271C, strain bni1, hits give low values 0.985 | S. cerevisiae deletion strains, locus YNL298W, strain CLA4, hits give low values 0.984 | S. cerevisiae deletion strains, locus YNL307C, strain MCK1, hits give low values 1 | [14] 0.995 | S. cerevisiae deletion strains, locus YNR052C, strain pop2, hits give low values 0.991 | [15] 0.948 | S. cerevisiae deletion strains, locus YOL012C, strain htz1 1.18 | S. cerevisiae deletion strains, locus YOL147C, strain pex11, hits give low values 0.998 | S. cerevisiae deletion strains, locus YOR061W, strain CKA2, hits give low values 0.997 | S. cerevisiae deletion strains, locus YOR069W, strain VPS5, hits give low values 1 | S. cerevisiae deletion strains, locus YOR136W, strain idh2, hits give low values 0.986 | S. cerevisiae deletion strains, locus YOR144C, strain elg1, hits give low values 0.985 | S. cerevisiae deletion strains, locus YOR184W, strain ser1, hits give low values 0.97 | S. cerevisiae deletion strains, locus YOR316C, strain cot1, hits give low values 0.965 | [16] 0.966 | [17] 0.997 | S. cerevisiae deletion strains, locus YPR119W, strain clb2, hits give low values 0.999 | S. cerevisiae deletion strains, locus YPR141C, strain kar3, hits give low values 0.985 | S. cerevisiae deletion strains, locus YPR163C, strain tif3, hits give low values 0.983 | S. cerevisiae deletion strains, locus YPR167C, strain met16, hits give low values 0.981 | S. cerevisiae deletion strains, strain wtn01, hits give low values 0.954 | [18] 1
